# Results reported in the supplement of paper PMC10849652.
# Of roughly 7,900 targets only a part is listed; those with a hit were picked by preference. About 0.6% of all pairs of compound and target were hits. Unmarked numbers belong to inactive results.
# Columns and labels:
# Assay in all cases: log2 fold change, soluble protein after heating vs DMSO (PISA); higher = thermal stabilisation; K562 cells, 10 uM, 30 min; active = over 0.2 and 3.5 SD of the protein, either way, in both replicates (recomputed)
# [1] = compound: COC1=CC=C(C=C1)CN2C=CC3=C2C=C(C=C3)C(=O)NO
# Procedure, shortened: (§1)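 Values are thermal stability changes relative to control samples and are taken from duplicates. They are stated as log2 fold changes. Before quantification by TMTpro 16plex LC-MS/MS with equalised channel sums, K562 cells at 2×10^6 cells/mL were treated with 10 μM compound for 30 min, heated in aliquots for 3 min across 48°C-58°C, pooled, extracted in PBS with 0.5% NP-40 at 4°C, and centrifuged at 21,000xg for 90 min to give the soluble supernatant.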
# [2] = compound: CON(C)C(=O)N1N=C(c2cc(F)ccc2F)S[C@@]1(CCCN)c1ccccc1 [filanesib]
# Procedure, shortened: as §1
# [3] = compound: CO[C@H]1C[C@@H]2CC[C@@H](C)[C@@](O)(O2)C(=O)C(=O)N2CCCC[C@H]2C(=O)O[C@H]([C@H](C)C[C@@H]2CC[C@H](n3cnnn3)[C@H](OC)C2)CC(=O)[C@H](C)/C=C(\C)[C@@H](O)[C@@H](OC)C(=O)[C@H](C)C[C@H](C)/C=C/C=C/C=C/1C [zotarolimus]
# Procedure, shortened: as §1
# [4] = compound: COc1cc(C(=O)O)ccc1NC(=O)[C@@H]1N[C@@H](CC(C)(C)C)[C@](C#N)(c2ccc(Cl)cc2F)[C@H]1c1cccc(Cl)c1F [idasanutlin]
# Procedure, shortened: as §1
# [5] = compound: COc1cc(Nc2ncc3c(n2)-c2ccc(Cl)cc2C(c2c(F)cccc2OC)=NC3)ccc1C(=O)O [alisertib]
# Procedure, shortened: as §1
# [6] = compound: COc1cc2nc(-c3cc(F)ccc3O)nc(N[C@@H]3CNC[C@H]3C(C)(C)O)c2cc1OC
# Procedure, shortened: as §1
# [7] = compound: COc1cc2ncnc(Nc3ccc(F)c(Cl)c3)c2cc1OCCCN1CCOCC1 [gefitinib]
# Procedure, shortened: as §1
# [8] = compound: COc1cccc2cc(-c3nc([C@H]4CC[C@H](C(=O)O)CC4)n4ncnc(N)c34)[nH]c12
# Procedure, shortened: as §1
# [9] = compound: CS(=O)(=O)CCNCc1ccc(-c2ccc3ncnc(Nc4ccc(OCc5cccc(F)c5)c(Cl)c4)c3c2)o1 [lapatinib]
# Procedure, shortened: as §1
# [10] = compound: CS(=O)(=O)N1CCN(Cc2cc3nc(-c4cccc5[nH]ncc45)nc(N4CCOCC4)c3s2)CC1 [pictilisib]
# Procedure, shortened: as §1
# Sequence of UniProt Q8NCE2 (Q8NCE2 whole entry, looked up): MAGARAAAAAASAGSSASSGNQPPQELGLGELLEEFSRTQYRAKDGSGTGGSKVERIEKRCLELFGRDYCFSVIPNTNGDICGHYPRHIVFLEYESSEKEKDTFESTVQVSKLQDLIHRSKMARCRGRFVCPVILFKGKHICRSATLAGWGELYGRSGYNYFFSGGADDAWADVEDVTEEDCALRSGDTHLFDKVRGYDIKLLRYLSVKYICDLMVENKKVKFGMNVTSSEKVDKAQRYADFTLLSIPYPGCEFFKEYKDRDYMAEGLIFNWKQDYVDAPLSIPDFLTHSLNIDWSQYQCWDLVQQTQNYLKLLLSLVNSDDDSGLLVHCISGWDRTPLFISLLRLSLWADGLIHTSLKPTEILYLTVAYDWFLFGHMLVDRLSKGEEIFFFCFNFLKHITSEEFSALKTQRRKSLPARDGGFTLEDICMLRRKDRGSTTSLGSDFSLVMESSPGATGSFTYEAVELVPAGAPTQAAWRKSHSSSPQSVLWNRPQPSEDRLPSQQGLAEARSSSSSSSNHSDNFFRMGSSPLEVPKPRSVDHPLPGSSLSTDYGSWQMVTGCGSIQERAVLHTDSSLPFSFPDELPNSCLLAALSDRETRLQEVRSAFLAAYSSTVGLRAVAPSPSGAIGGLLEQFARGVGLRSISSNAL
# Sequence of UniProt O95169 (O95169 whole entry, looked up): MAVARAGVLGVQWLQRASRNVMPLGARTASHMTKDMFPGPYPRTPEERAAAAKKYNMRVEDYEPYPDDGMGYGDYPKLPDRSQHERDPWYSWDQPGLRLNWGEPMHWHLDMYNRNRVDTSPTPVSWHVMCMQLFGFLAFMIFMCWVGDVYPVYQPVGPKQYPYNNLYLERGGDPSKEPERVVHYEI
# Sequence of UniProt Q99747 (Q99747 whole entry, looked up): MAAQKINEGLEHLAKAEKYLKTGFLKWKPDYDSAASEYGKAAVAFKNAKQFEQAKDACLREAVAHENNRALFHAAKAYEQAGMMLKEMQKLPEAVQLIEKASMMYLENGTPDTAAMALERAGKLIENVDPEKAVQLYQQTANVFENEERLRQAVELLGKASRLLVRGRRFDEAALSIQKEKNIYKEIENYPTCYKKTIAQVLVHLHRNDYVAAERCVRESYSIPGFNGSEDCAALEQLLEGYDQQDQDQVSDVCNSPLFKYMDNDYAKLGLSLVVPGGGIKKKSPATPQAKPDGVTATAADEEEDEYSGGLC
# Sequence of UniProt Q14980 (Q14980 whole entry, looked up): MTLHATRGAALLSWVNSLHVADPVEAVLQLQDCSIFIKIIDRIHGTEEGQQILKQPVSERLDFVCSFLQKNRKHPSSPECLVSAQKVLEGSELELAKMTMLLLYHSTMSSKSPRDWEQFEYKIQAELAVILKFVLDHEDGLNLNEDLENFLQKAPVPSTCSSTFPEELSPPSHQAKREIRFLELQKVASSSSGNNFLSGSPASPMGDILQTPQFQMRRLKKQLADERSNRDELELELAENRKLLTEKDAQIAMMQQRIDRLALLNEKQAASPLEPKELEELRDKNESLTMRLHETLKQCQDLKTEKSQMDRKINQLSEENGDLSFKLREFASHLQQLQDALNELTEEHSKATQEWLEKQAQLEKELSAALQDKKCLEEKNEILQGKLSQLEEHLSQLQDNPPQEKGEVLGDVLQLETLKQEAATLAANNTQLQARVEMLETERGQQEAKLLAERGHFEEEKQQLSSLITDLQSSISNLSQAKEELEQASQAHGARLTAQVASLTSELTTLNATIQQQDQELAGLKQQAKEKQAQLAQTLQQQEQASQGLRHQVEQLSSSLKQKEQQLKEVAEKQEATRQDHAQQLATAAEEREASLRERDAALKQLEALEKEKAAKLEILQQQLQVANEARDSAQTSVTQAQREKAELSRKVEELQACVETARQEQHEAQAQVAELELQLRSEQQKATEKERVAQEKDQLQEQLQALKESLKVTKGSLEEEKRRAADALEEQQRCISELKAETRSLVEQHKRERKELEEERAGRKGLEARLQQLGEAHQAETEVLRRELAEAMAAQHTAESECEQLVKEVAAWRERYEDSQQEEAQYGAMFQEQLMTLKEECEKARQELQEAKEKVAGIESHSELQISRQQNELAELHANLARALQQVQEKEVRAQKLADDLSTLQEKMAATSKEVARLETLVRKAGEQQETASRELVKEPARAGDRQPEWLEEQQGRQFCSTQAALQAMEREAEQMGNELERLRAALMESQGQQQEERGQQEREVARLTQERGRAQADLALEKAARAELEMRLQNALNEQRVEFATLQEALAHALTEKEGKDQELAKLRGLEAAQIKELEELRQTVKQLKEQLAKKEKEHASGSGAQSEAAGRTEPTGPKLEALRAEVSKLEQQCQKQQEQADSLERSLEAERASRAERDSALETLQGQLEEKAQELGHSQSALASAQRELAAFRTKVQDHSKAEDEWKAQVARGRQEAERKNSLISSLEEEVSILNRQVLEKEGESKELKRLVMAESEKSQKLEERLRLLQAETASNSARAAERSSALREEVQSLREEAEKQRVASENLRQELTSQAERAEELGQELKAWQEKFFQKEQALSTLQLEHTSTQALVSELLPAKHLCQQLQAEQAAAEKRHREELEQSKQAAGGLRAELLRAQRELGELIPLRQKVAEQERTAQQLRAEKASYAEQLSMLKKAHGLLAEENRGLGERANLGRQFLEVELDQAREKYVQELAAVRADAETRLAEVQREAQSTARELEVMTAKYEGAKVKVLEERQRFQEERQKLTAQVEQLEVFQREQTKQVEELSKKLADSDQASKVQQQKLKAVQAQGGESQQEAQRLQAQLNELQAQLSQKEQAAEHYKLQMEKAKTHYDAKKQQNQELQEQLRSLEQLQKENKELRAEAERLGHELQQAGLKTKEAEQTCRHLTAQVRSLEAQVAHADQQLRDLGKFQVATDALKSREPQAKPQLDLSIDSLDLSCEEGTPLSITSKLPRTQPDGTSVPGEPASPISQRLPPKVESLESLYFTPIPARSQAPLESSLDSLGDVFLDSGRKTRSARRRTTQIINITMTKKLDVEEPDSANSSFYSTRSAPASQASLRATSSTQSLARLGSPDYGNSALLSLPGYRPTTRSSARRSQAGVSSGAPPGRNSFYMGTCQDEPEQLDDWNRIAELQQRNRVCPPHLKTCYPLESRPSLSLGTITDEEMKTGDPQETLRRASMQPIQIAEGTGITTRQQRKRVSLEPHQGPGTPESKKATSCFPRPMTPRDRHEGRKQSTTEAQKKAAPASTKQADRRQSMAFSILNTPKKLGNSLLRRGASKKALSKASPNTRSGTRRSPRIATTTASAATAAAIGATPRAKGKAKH
# Sequence of UniProt Q96D46 (Q96D46 whole entry, looked up): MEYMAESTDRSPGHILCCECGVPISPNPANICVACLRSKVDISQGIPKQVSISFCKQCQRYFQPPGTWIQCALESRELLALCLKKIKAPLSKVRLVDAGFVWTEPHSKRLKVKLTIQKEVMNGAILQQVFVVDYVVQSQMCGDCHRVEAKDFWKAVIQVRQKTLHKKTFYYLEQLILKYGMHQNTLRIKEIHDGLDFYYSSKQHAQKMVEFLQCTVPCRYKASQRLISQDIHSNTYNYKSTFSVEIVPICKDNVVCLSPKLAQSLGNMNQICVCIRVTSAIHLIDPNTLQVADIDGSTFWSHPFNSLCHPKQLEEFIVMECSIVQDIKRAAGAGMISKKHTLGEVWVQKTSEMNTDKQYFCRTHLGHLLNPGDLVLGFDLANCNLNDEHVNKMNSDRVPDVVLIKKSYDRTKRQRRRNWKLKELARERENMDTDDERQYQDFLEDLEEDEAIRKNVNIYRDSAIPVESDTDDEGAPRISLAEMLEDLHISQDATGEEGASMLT
# Sequence of UniProt P25208 (P25208 whole entry, looked up): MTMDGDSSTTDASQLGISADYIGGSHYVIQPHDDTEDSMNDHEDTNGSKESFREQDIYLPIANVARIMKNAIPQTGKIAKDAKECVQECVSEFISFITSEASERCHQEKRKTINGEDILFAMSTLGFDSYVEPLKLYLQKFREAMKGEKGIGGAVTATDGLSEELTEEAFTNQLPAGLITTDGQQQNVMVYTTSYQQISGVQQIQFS
# Sequence of UniProt Q96IV0 (Q96IV0 whole entry, looked up): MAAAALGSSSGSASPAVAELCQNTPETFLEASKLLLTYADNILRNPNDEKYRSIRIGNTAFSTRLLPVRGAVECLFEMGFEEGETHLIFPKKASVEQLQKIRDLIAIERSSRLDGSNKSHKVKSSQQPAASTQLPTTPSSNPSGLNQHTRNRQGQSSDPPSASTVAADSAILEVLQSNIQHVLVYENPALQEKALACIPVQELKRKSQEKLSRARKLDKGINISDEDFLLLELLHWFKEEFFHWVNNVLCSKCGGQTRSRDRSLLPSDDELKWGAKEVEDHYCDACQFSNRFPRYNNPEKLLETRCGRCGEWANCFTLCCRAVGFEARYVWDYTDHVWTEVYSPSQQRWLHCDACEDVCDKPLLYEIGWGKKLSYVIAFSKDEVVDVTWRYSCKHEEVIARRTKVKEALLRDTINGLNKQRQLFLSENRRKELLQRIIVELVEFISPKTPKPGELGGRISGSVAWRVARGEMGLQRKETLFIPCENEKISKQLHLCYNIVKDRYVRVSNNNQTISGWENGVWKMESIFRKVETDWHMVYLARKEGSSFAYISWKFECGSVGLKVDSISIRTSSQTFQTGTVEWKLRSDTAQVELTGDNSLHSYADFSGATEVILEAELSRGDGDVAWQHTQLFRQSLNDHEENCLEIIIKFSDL
# Sequence of UniProt O00217 (O00217 whole entry, looked up): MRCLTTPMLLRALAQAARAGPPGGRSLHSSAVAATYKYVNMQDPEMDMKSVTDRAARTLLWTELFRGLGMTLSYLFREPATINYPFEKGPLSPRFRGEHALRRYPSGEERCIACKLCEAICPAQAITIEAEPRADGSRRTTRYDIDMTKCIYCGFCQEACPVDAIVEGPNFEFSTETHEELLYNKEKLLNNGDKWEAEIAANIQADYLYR
# Sequence of UniProt O95182 (O95182 whole entry, looked up): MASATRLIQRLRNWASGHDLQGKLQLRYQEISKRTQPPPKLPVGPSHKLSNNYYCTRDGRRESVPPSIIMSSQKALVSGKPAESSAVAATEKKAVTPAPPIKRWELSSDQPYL
Target,log2 fold change [1],log2 fold change [2],log2 fold change [3],log2 fold change [4],log2 fold change [5],log2 fold change [6],log2 fold change [7],log2 fold change [8],log2 fold change [9],log2 fold change [10]
NDUFB8 (UniProt O95169),-0.042,0.004,-0.005,0.069,-0.04,-0.141,-0.023,0.06,-0.036,-0.034
NRDC isoform 2 (UniProt O43847),0,-0.038,0.005,-0.026,0.013,0.076,-0.022,-0.001,-0.019,-0.029
NDUFA7 (UniProt O95182),0.003,-0.072,0.005,-0.197,-0.042,-0.147,-0.178,0.013,-0.002,-0.007
NIPSNAP3B (UniProt Q9BS92),-0.033,-0.168,0.013,0.046,-0.046,-0.071,-0.138,0.009,-0.09,0.002
MTOR (UniProt P42345),0.002,-0.112,-0.308 (active),-0.09,-0.017,-0.012,-0.018,-0.019,0.014,0.019
MUL1 (UniProt Q969V5),-0.044,0.042,-0.064,-0.052,0.069,-0.05,0.017,-0.08,0.006,0.006
NUMA1 (UniProt Q14980),0.002,0.266,0.13,0.07,-0.088,-0.223,-0.001,-0.247,0.062,0.021
NUP98 (UniProt P52948),-0.003,0.045,0.009,0.061,0.007,0.047,0.026,-0.057,0.02,0.027
NDUFS8 (UniProt O00217),-0.07,-0.122,-0.003,-0.147,-0.15,-0.069,-0.028,0.081,0.01,0.018
MTMR14 (UniProt Q8NCE2),0.007,0.026,-0.04,0.02,-0.04,0.069,-0.02,0.017,-0.075,0.083
NOP58 (UniProt Q9Y2X3),-0.124,0.528 (active),0.044,0.229,-0.035,-0.096,0.039,-0.028,0.054,0.049
NRF1 isoform 4 (UniProt Q16656),0.048,-0.054,0.098,0.03,-0.077,-0.135,0.03,0.019,-0.078,0.167
NDUFA4 (UniProt O00483),-0.022,-0.031,-0.019,0.038,-0.024,-0.044,0.024,0.019,0.048,-0.025
MRPS33 (UniProt Q9Y291),-0.033,0.002,0.043,-0.167,-0.052,-0.057,0,0.008,0.036,-0.1
"NA, A0A0B4J2A0",0.084,-0.045,-0.021,-0.016,0.129,-0.029,-0.092,0.023,-0.026,0.05
NME1 isoform 2 (UniProt P15531),0.017,0.007,0.001,0.022,0.062,0.021,-0.063,0.141,-0.009,0.666 (active)
MRPS24 (UniProt Q96EL2),-0.153,0.047,0.088,-0.134,-0.104,0.096,-0.056,-0.014,0.047,-0.174
MRFAP1 (UniProt Q9Y605),0.015,-0.012,-0.018,0.173,-0.435,-0.154,-0.036,0.157,-0.093,-0.01
NAA38 isoform 2 (UniProt Q9BRA0),0.033,-0.014,0.001,-0.045,0.044,-0.005,0.02,0.052,0.062,0.023
NMD3 (UniProt Q96D46),0.004,-0.221,0.008,-0.095,-0.034,0.108,0.007,0.016,0,0.089
NAPG (UniProt Q99747),0.046,-0.046,0.052,-0.001,-0.005,-0.066,0.025,-0.089,0.029,-0.008
MRPS6 (UniProt P82932),0.204,-0.019,0.038,-0.275 (active),0.029,0.012,-0.051,-0.081,0.035,-0.003
MOV10 (UniProt Q9HCE1),-0.048,0.155,-0.005,0.071,-0.073,-0.021,0.002,-0.1,0.073,-0.048
OXSM (UniProt Q9NWU1),0.033,-0.014,-0.005,0.039,-0.131,-0.041,-0.001,0.025,0.007,0.057
OTUD4 (UniProt Q01804),-0.122,0.182,0.022,0.063,-0.106,-0.062,0.039,0.013,0.095,-0.025
MRPS15 (UniProt P82914),0.041,0.145,0.095,-0.265,-0.024,0.016,-0.054,0.024,0.08,-0.13
MRPL46 (UniProt Q9H2W6),-0.019,0.068,0.1,-0.012,-0.063,-0.088,0.005,-0.029,0.082,0.011
MRPS2 (UniProt Q9Y399),-0.052,-0.05,-0.02,-0.054,-0.19,0.005,-0.036,0.006,0.071,-0.015
NGLY1 (UniProt Q96IV0),0.02,0.043,-0.012,0.112,-0.064,0.047,0.076,-0.128,0.03,0.045
NFYB (UniProt P25208),0.245,-0.036,-0.024,0.066,-0.097,-0.047,0.039,0.02,0.078,-0.155
